Prx2 Sm inh: blocks S. mansoni peroxiredoxin 2 enzymatic activity | S. mansoni Prx2 activity coupled to TGR/GSH (TGR is thioredoxin glutathione reductase), NADPH fluorescence loss, qHTS | Potency, µM | 65,000 tested, 0.07% active | AID 448
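Purified S. mansoni TGR and Prx2 in pH 7.4 phosphate buffer with EDTA and Tween-20 were preincubated with compounds for 15 min. Further NADPH/GSH was added, then a 2.5 mM H2O2 aliquot initiated turnover, followed kinetically by NADPH fluorescence.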
Anthrax LT inh: anthrax lethal toxin internalization inhibition. Cells, anthrax lethal toxin internalization, FRET ratio (460/530). Potency, µM (top dose mostly 40 µM), without a hit: at the top dose activity change, negative = inhibition, hits mostly inhibitors. 70,000 tested, 0.67% active. AID 912; note: % is set by controls: 0 for no effect and ±100 for the full control effect; nearly all actives have a fitted effect of over 50% in size
AmpC inh no det: blocks E. coli AmpC beta-lactamase in absence of detergent; P00811; AmpC nitrocefin hydrolysis, absorbance 480 nm, no detergent; Potency, µM (titrated, usually from 28.7 µM), for the others: at the highest dose activity change, negative = inhibition; 71,000 tested, 1.8% active; note: % of control where 0% means no effect
Target sequence (P00811 whole entry, looked up): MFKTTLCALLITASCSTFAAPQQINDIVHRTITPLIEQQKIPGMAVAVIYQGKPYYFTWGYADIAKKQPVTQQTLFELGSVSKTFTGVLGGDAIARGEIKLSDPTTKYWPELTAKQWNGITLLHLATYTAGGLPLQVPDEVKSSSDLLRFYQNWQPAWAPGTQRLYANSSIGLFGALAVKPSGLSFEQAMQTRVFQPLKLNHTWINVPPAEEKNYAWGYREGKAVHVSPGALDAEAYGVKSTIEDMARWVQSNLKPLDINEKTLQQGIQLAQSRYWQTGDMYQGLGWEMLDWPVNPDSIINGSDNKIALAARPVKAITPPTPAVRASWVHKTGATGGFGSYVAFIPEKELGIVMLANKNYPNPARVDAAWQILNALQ
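AmpC, 20 mM phosphate pH 7.0; 15 min cpd preinc, RT; start with nitrocefin (800 uM stock); A480 kinetic read, 20 s intervals, 4 min. No-enzyme wells = negative control.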
AmpC inh det: inhibitors of E. coli AmpC beta-lactamase with detergent | P00811 | purified AmpC, nitrocefin hydrolysis with detergent | Potency, µM (highest dose often 28.7 µM), inactives show top-dose activity change, negative = inhibition | 71,000 tested, 0.09% active | AID 584; active = well fitted curve in the direction sought with a large enough effect; inconclusive = small, poorly fitted or top-dose-only effect; note: % is set by controls: 0 for no effect and ±100 for the full control effect
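E. coli AmpC (5.3 nM) in 20 mM phosphate pH 7.0 with 0.01% Triton X-100, preincubated 15 min RT with compound; nitrocefin (2 uL of 800 uM stock) hydrolysis followed by 480 nm absorbance every 20 s over 4 min.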
Active calls of the source: *; ? = inconclusive; . = no result given; [ ] = another dose, or the depositor's remark. A selection: hits, their analogues and other compounds. The true share with any hit is near 2.6%. Unless noted, calls come from the whole dose curve. Potency is the fitted concentration of half-maximal effect.

SMILES | Prx2 Sm inh | Anthrax LT inh | AmpC inh no det | AmpC inh det
Cc1ccc(-c2cn(S(=O)(=O)c3cccc4nsnc34)nc2N)cc1 | >57 | 24.7% | -12.8% | -2.8%
Cc1noc(NS(=O)(=O)c2cccc3c(N(C)C)cccc23)c1C | >57 | ? | -0.4% | -0.5%
CCc1ccc(NC(=O)Cn2c(SC)nc3ccccc32)cc1 | >57 | ? | 47.2% | 5.0%
CCCCn1nnc(NC(=O)COc2cc(C)ccc2C(C)C)n1 | >57 | 10µM* | 25.6% | -3.4%
CC1CCN(c2nncc3ccccc23)CC1 | >57 | -3.0% | 1.6% | -2.4%
Cc1ccc(-c2csc(N3CCC(C(N)=O)(N4CCCCC4)CC3)n2)cc1 | >57 | -2.3% | 3.98µM*[single pt active] | 14.0%
O=C(c1cnn2ccccc12)N(Cc1ccco1)C1CCCC1 | >57 | -0.1% | 3.98µM*[single pt active] | 10.4%
COc1ccc(N2CSC3=C(C#N)C(c4ccc(OC)c(OC)c4)CC(=O)N3C2)c(OC)c1 (stereo not drawn) | . | 4.9% | 47.7% | 3.3%
COc1ccc(C)cc1NC(=O)c1nnn(CCc2ccccc2)c1N | >57 | -4.7% | 3.98µM*[single pt active] | 13.1%
CCCc1cc(C(=O)Nc2sc(C)c(CC)c2C#N)no1 | >57 | 12.6µM* | 3.98µM*[single pt active] | 12.8%
Nc1nn(S(=O)(=O)c2cccc3nsnc23)cc1-c1ccc(Br)cc1 | >57 | ? | 12.6µM*[single pt active] | -6.4%
CCCN1CCc2cccc3c2[C@@H]1Cc1ccc(O)c(O)c1-3 | >57 | -3.0% | -7.2% | -0.6%
O=C1c2ccccc2C(O)N1c1cccnc1 (stereo not drawn) | >57 | -7.0% | 3.98µM*[single pt active] | 14.0%
COc1ccccc1S(=O)(=O)Cc1ccc(C(=O)NCc2cccs2)o1 | >57 | . | -2.5% | -8.8%
CC(C)N[C@@H](C)Cc1ccc(I)cc1 | >57 | -4.4% | 1.3% | -1.7%
Cn1c(Cn2c(=O)sc3ccccc32)nnc1SCc1ccccn1 | >57 | -1.6% | 10.7% | 0.7%
O=C(NCc1ccco1)C1CCN(c2ccc(N3CCOCC3)nn2)CC1 | >57 | 5.1% | 3.98µM*[single pt active] | 11.4%
COc1ccccc1N1CCN(Cc2cc(Br)c(O)c3ncccc23)CC1 | >57 | ? | 2.51µM*[single pt active] | 16.5%
CN(C)c1ccc(C(=O)Nc2nc3c(s2)CCCC3)cc1 | >57 | 12.6µM* | 3.8% | -2.2%
COc1cc(OC)c(C2CC(=O)N3CN(c4ccccc4C)CSC3=C2C#N)cc1OC (stereo not drawn) | >57 | . | 13.7% | -10.9%
